This note sets out measurements from PubChem BioAssay (NCATS).

Molecules are shown by their SMILES. Records with an inconclusive call do not appear. Calls of active or inactive are those of the source. The call rests on the fitted dose curve; in most records, active means well fitted inhibition curve with a large enough effect; inconclusive means small, poorly fitted or top-dose-only effect; inactive means flat fitted curve, though single readings scatter.

Holding throughout (assay): qHTS profiling for inhibitors of Plasmodium falciparum proliferation (AID 504749); further: nearly all actives have a fitted effect of over 60% in size
Holding throughout (details): P. falciparum in erythrocytes, SYBR Green DNA, 72 h; series mostly up to 28.7 µM

For one assay, the system named is CP185. An outline of the steps:
(§1)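 SYBR Green fluorescence of parasite DNA, read after lysis and overnight dark incubation, measured growth over 72 h in erythrocyte culture at 0.3% parasitemia and 2.5% hematocrit. Data normalised to DMSO and 0.29 uM artemisinin, with plate-drift correction.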

The subject of a further assay is CP191. An outline of the steps:
as §1

For a further assay, the system named is CP192. An outline of the steps:
as §1

For a further assay, the system named is CP194. An outline of the steps: as §1
The next assay deals with CP201. An outline of the steps:
as §1

A further assay has as its system CP211. In outline:
as §1

A further assay relates to CP215. In outline:
as §1

A further assay concerns CP217. In outline: as §1
In a further assay the test system is CP237. In outline: as §1
The next assay has as its system CP238. An outline of the steps:
as §1

For a further assay, the system named is CP247. In outline: as §1
The subject of another assay is CP250. In outline: as §1
The subject of another assay is CP252. In outline:
as §1

The test system of a further assay is CP256. An outline of the steps: as §1
A further assay relates to CP260. An outline of the steps:
as §1

Another assay has as its system CP262. In outline: as §1
Another assay has as its system CP265. An outline of the steps: as §1
Another assay deals with CP266. An outline of the steps:
as §1

The subject of the next assay is CP268. An outline of the steps:
as §1

In another assay the test system is CP269. An outline of the steps:
as §1
Potency means the concentration at half of the fitted maximal effect.

For the compound `CC(=O)CCCCn1c(=O)c2c(ncn2C)n(C)c1=O`, the outcome in the assay on CP185, in the assay on CP201, with CP238, in the assay on CP250, with CP252 and with CP256 was inactive. In addition, the call in the assay with CP260, with CP262, in the assay on CP266, in the assay on CP268 and with CP269 was inactive. Besides, the Potency entry in the assay with CP191, in the assay on CP192, in the assay on CP194, in the assay on CP211, in the assay with CP215 and in the assay with CP217 was “inactive” throughout. Further, the Potency result in the assay on CP237, in the assay on CP247 and with CP265 was “inactive” throughout.

For the compound `CC1=C(/C=C/C(C)=C/C=C/C(C)=C/C(=O)Nc2ccc(O)cc2)C(C)(C)CCC1`, the Potency is 7.94 µM (active) in the assay with CP191; 9.53 µM (active) in the assay with CP192; 13.5 µM (active) in the assay on CP194; 10.7 µM (active) with CP211; 10.7 µM (active) with CP215; 7.94 µM (active) in the assay with CP247. Besides, the result in the assay with CP256 was inactive.

As for `CC(=O)c1ccc(S(=O)(=O)NC(=O)NC2CCCCC2)cc1`, the compound was classed as inactive with CP185, in the assay with CP201, with CP238, in the assay on CP250, in the assay on CP252 and with CP256. The compound was called inactive in the assay with CP260, with CP262, in the assay on CP266, with CP268 and with CP269. In addition, the Potency result with CP191, with CP192, in the assay on CP194, with CP211, in the assay on CP215 and in the assay on CP217 was “inactive” each time. Also, the Potency result with CP237, in the assay on CP247 and in the assay on CP265 was “inactive” each time.

Turning to `CC(=O)O[C@]1(C(C)=O)CC[C@H]2[C@@H]3C=C(Cl)C4=CC(=O)[C@@H]5C[C@@H]5[C@]4(C)[C@H]3CC[C@@]21C`, the call in the assay on CP185, in the assay with CP238, in the assay on CP250 and in the assay on CP252 was inactive. Also, the Potency result in the assay on CP247 and in the assay on CP265 was “inactive” each time.

With `O=C1NCC2(CCN(CCc3ccccc3)CC2)O1`, the outcome in the assay with CP185, in the assay on CP201, in the assay with CP238, in the assay with CP250, with CP252 and in the assay with CP256 was inactive. The call with CP262, in the assay on CP266, in the assay on CP268 and in the assay with CP269 was inactive. Besides, the Potency entry with CP191, in the assay on CP192, in the assay on CP194, in the assay with CP211, in the assay with CP215 and with CP217 was “inactive” throughout. Also, the Potency result with CP237, in the assay on CP247 and in the assay on CP265 was “inactive” throughout.

In the case of `C[N+](C)(C)CCCCCC[N+](C)(C)C`, the outcome with CP185, with CP201, in the assay on CP238, in the assay with CP250, in the assay on CP252 and with CP256 was inactive. Also, the result in the assay with CP260, in the assay on CP262, in the assay on CP266, with CP268 and with CP269 was inactive. The Potency entry with CP191, in the assay on CP192, in the assay with CP194, in the assay on CP211, in the assay on CP215 and with CP217 was “inactive” each time. The Potency result in the assay on CP237, in the assay with CP247 and in the assay with CP265 was “inactive” each time.

Consider `O=C1NC(=O)C(c2ccccc2)(c2ccccc2)N1`, for which the outcome in the assay with CP185, with CP201, in the assay with CP238, in the assay with CP250, in the assay with CP252 and with CP256 was inactive. Also, the call with CP260, in the assay on CP262, with CP266, in the assay on CP268 and in the assay on CP269 was inactive. Further, the Potency entry in the assay on CP191, with CP192, in the assay on CP194, with CP211, in the assay with CP215 and with CP217 was “inactive” in each case. Also, the Potency result in the assay on CP237, in the assay with CP247 and in the assay with CP265 was “inactive” each time.

For the compound `CCN1CCC[C@H]1CNC(=O)c1cc(S(N)(=O)=O)ccc1OC`, the call with CP185, in the assay with CP201, in the assay on CP238, in the assay on CP250, in the assay on CP252 and in the assay with CP256 was inactive. In addition, the call in the assay on CP260, in the assay on CP262, with CP266, in the assay on CP268 and in the assay with CP269 was inactive. For the same compound, the Potency result with CP191, in the assay with CP192, in the assay on CP194, in the assay with CP211, in the assay with CP215 and in the assay with CP217 was “inactive” each time. The Potency entry in the assay with CP237, with CP247 and in the assay on CP265 was “inactive” in each case.

Consider `O=c1[nH]cnc2c1ncn2[C@H]1CC[C@@H](CO)O1`, for which the call with CP185, with CP201, in the assay on CP238, in the assay with CP250, in the assay with CP252 and in the assay on CP256 was inactive. The call in the assay on CP262, in the assay on CP266, with CP268 and with CP269 was inactive. Further, the Potency entry with CP192, in the assay with CP194, with CP211, with CP215, with CP217 and with CP237 was “inactive” each time. Also, in the assay with CP247, the Potency result was “inactive”.

As to `COc1ccc(Cc2nccc3cc(OC)c(OC)cc23)cc1OC`, the outcome in the assay with CP185, with CP201, in the assay on CP238, with CP250, with CP252 and in the assay on CP256 was inactive. In addition, the compound was classed as inactive in the assay on CP260, in the assay with CP262, in the assay on CP266, in the assay on CP268 and with CP269. In addition, the Potency entry in the assay on CP191, in the assay on CP192, with CP194, in the assay with CP211, in the assay with CP217 and in the assay on CP237 was “inactive” in each case. Besides, the Potency result with CP265 was “inactive”.

Take `CCN(CC)CCNC(=O)c1ccc(N)cc1`: the outcome in the assay with CP185, with CP201, in the assay with CP238, with CP250, with CP252 and with CP256 was inactive. The outcome in the assay with CP260, in the assay with CP262, with CP266, in the assay with CP268 and with CP269 was inactive. Also, the Potency result in the assay on CP191, in the assay on CP192, in the assay with CP194, with CP211, in the assay with CP215 and in the assay with CP217 was “inactive” in each case. For the same compound, the Potency entry in the assay with CP237, in the assay with CP247 and in the assay on CP265 was “inactive” each time.

Take `CCOC(=O)O[C@]1(C(=O)OCCl)CC[C@@H]2[C@H]3CCC4=CC(=O)C=C[C@]4(C)[C@@H]3[C@@H](O)C[C@@]21C`: the call in the assay with CP185, with CP201, with CP238, with CP250, with CP252 and with CP256 was inactive. Also, the call with CP260, with CP262, in the assay with CP268 and in the assay on CP269 was inactive. Also, the Potency entry in the assay with CP191, in the assay with CP192, in the assay on CP194, in the assay with CP211, in the assay on CP217 and in the assay with CP237 was “inactive” throughout. Further, the Potency entry in the assay on CP247 and in the assay on CP265 was “inactive” throughout.

Regarding `O=C(O)c1cc(-c2ccccc2)nc2ccccc12`, the result in the assay on CP185, in the assay with CP201, in the assay on CP238, in the assay with CP250, with CP252 and with CP256 was inactive. Besides, the result in the assay on CP260, in the assay with CP262, with CP268 and in the assay with CP269 was inactive. Moreover, the Potency entry in the assay on CP191, with CP192, with CP194, in the assay with CP211, in the assay on CP215 and in the assay on CP217 was “inactive” each time. Also, the Potency result with CP237, in the assay on CP247 and in the assay with CP265 was “inactive” throughout.

Consider `C[C@@H](O)[C@H]1C(=O)N2C(C(=O)O)=C(S[C@@H]3CN[C@H](C(=O)N(C)C)C3)[C@H](C)[C@H]12`, for which the result in the assay on CP185, in the assay on CP201, in the assay with CP238, with CP250, in the assay with CP252 and with CP256 was inactive. Further, the compound was called inactive in the assay with CP260, in the assay on CP262, with CP266, with CP268 and with CP269. Moreover, the Potency entry with CP191, in the assay on CP192, with CP194, in the assay with CP211, in the assay on CP215 and in the assay with CP217 was “inactive” each time. For the same compound, the Potency entry with CP237, in the assay on CP247 and in the assay with CP265 was “inactive” throughout.

Take `Cc1cccc(C)c1OCC(C)N` (stereo not drawn): the call in the assay with CP185, in the assay with CP201, in the assay with CP238, with CP250, in the assay with CP252 and in the assay on CP256 was inactive. The compound was called inactive in the assay with CP260 and with CP262. In addition, the Potency result in the assay on CP192, with CP211, in the assay with CP215, in the assay with CP217 and with CP247 was “inactive” in each case. For the same compound, the Potency in the assay with CP237 is 6.31 µM (active).

`O=C(O)c1c(Cl)c(Cl)c(Cl)c(Cl)c1-c1c2cc(I)c(=O)c(I)c-2oc2c(I)c(O)c(I)cc12`: the call in the assay with CP185, in the assay on CP201, with CP238, in the assay on CP250, in the assay on CP252 and in the assay with CP256 was inactive. Further, the outcome in the assay on CP260, in the assay with CP262, with CP266, in the assay with CP268 and in the assay on CP269 was inactive. Also, the Potency result in the assay with CP191, with CP192, in the assay with CP194, with CP211, in the assay on CP215 and in the assay with CP217 was “inactive” throughout. Also, the Potency entry in the assay on CP237, in the assay on CP247 and in the assay with CP265 was “inactive” in each case.
